Data on 21 compounds can be found in PubChem BioAssay (EPA / NIEHS).

Common to all, as to details: mRNA level, 48 h; actives raise or lower the signal
Read-out in experiment [1]: ATP-citrate lyase (ACLY), ACLY (gene 47)
In words: LTEA_HepaRG_ACLY: Life Technologies and Expression Analysis (LTEA) Assay for ATP-citrate lyase (ACLY) using HepaRG (AID 2283466). An outline of the steps: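 HepaRG, 48 h exposure, 8-pt half-log dilutions (top 100 uM), 0.5% DMSO. Readout: ACLY mRNA, TaqMan qRT-PCR, housekeeping-normalized (ACTB/GAPDH/POLR2A). Bidirectional curve fit vs DMSO.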

Read-out in experiment [2]: Peroxisomal acyl-coenzyme A oxidase 1 (ACOX1) gene, ACOX1 (gene 51)
In words: LTEA_HepaRG_ACOX1: Life Technologies and Expression Analysis (LTEA) Assay for Peroxisomal acyl-coenzyme A oxidase 1 (ACOX1) gene using HepaRG (AID 2283467). An outline of the steps:
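Measured by qRT-PCR against three housekeeping genes: ACOX1 transcript change in human HepaRG cells after 48 h dosing. Concentrations ran up to 100 uM in half-log steps. Curves were fitted bidirectionally relative to 0.5% DMSO.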

Read-out in experiment [3]: Alkaline Phosphatase, Placental (ALPP) gene, ALPP (gene 250)
In words: LTEA_HepaRG_ALPP: Life Technologies and Expression Analysis (LTEA) Assay for Alkaline Phosphatase, Placental (ALPP) gene using HepaRG (AID 2283468). An outline of the steps: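 Using human liver HepaRG cells, chemicals are tested in duplicate over 48 h at half-log concentrations topping at 100 uM; phenobarbital 1 mM serves as induction control. ALPP mRNA change by qRT-PCR, bidirectional fit against vehicle.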

Read-out in experiment [4]: Bcl-2 (BAD) gene, BAD (gene 572)
In words: LTEA_HepaRG_BAD: Life Technologies and Expression Analysis (LTEA) Assay for Bcl-2 (BAD) gene using HepaRG (AID 2283469). An outline of the steps:
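BAD transcript change, measured by qRT-PCR against three housekeeping genes and fitted in both directions relative to 0.5% DMSO, after 48 h chemical treatment of human HepaRG liver cells at concentrations up to 100 uM.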

Read-out in experiment [5]: Bcl-2 (BAX) gene, BAX (gene 581)
In words: LTEA_HepaRG_BAX: Life Technologies and Expression Analysis (LTEA) Assay for Bcl-2 (BAX) gene using HepaRG (AID 2283470). The method, boiled down: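 Differentiated human HepaRG cells, plated 48 h then switched to serum-free induction medium, were exposed 48 h to 8 half-log concentrations up to 100 uM in 0.5% DMSO; BAX mRNA measured by qRT-PCR, normalized to ACTB, GAPDH, POLR2A.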

Read-out in experiment [6]: adenosine kinase (ADK) gene, ADK (gene 132)
In words: LTEA_HepaRG_ADK: Life Technologies and Expression Analysis (LTEA) Assay for adenosine kinase (ADK) gene using HepaRG (AID 2283471). An outline of the steps:
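Following 48 h exposure of HepaRG cells in 0.5% DMSO (top concentration 100 uM, duplicate wells), ADK mRNA induction or suppression was measured by qRT-PCR, normalised to ACTB/GAPDH/POLR2A, and fitted bidirectionally relative to vehicle.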

Read-out in experiment [7]: Alpha-fetoprotein (AFP) gene, AFP (gene 174)
In words: LTEA_HepaRG_AFP: Life Technologies and Expression Analysis (LTEA) Assay for Alpha-fetoprotein (AFP) gene using HepaRG (AID 2283472). The method, boiled down: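 Human HepaRG cells plated 48 h, then switched to serum-free induction medium and exposed in duplicate for 48 h to 8-point half-log series from 100 uM in 0.5% DMSO. AFP mRNA by qRT-PCR, normalized to ACTB, GAPDH, POLR2A; bidirectional fit versus DMSO.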

Read-out in a further experiment: BCL2L11 (gene 10018)
In words: LTEA_HepaRG_BCL2L11: Life Technologies and Expression Analysis (LTEA) Assay for Bcl-2 (BCL2L11) gene using HepaRG (AID 2283473). An outline of the steps:
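Human hepatic HepaRG cultures are treated 48 h with test chemicals (maximum 100 uM, 0.5% DMSO vehicle). Expression of BCL2L11 is measured by qRT-PCR against ACTB, GAPDH and POLR2A, with activity in either direction scored relative to vehicle.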

Read-out in experiment [8]: Apolipoprotein A-V (APOA5) gene, APOA5 (gene 116519)
In words: LTEA_HepaRG_APOA5: Life Technologies and Expression Analysis (LTEA) Assay for Apolipoprotein A-V (APOA5) gene using HepaRG (AID 2283474). An outline of the steps:
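Concentration-response of APOA5 expression in HepaRG: eight half-log doses to 100 uM, 48 h, qRT-PCR normalized to ACTB/GAPDH/POLR2A, bidirectional fitting with 0.5% DMSO as baseline.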

Read-out in experiment [9]: Apoptosis regulator Bcl-2 (Homo sapiens) (UniProt P10415)
In words: LTEA_HepaRG_BCL2: Life Technologies and Expression Analysis (LTEA) Assay for Bcl-2 gene using HepaRG (AID 2283475). An outline of the steps: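 Differentiated HepaRG cells in serum-free induction medium were exposed for 48 h to eight half-log concentrations up to 100 uM in 0.5% DMSO, in duplicate. BCL2 mRNA was quantified by TaqMan qRT-PCR normalised to ACTB, GAPDH and POLR2A, with bidirectional fitting versus DMSO.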

Active and inactive are the calls of the source. Rule for the calls: active = hit-call score of the fitted dose curve at least 0.9, where 1 is the maximum; inactive = score below 0.9.

Sequence of Apoptosis regulator Bcl-2 (Homo sapiens) (P10415 whole entry, looked up): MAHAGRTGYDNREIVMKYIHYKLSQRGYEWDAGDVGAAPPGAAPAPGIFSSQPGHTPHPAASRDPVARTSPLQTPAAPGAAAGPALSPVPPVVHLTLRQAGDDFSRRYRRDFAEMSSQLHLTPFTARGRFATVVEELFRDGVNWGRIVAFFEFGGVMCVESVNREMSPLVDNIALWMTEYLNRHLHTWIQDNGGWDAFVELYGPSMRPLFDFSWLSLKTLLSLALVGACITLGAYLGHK

On to `COCCOC[C@H](CC1(C(=O)NC2CCC(C(=O)O)CC2)CCCC1)C(=O)Oc1ccc2c(c1)CCC2` (some centres undefined), for which the call in experiment [1], in experiment [2], in experiment [3], in experiment [4], in [5] and in [6] was inactive. The compound was classed as inactive (in experiment [7]; in the experiment with BCL2L11 (gene 10018); in experiment [8]; in experiment [9]).

On to `CC=Cc1ccc(O)c(OC)c1`, for which the result in experiment [1], in experiment [2], in experiment [3], in experiment [4], in experiment [5] and in [6] was inactive. In addition, the compound was called inactive (in [7]; in the experiment with BCL2L11 (gene 10018); in [8]; in experiment [9]).

Take `CCCCCCCCCCC`: the outcome in [1], in experiment [2], in experiment [3], in experiment [4], in experiment [5] and in experiment [6] was inactive. For the same compound, the outcome (in experiment [7]; with BCL2L11 (gene 10018); in experiment [8]; in [9]) was inactive.

Consider `CCCCN(CCCC)CCCC`, for which the compound was called inactive in experiment [1], in experiment [2], in experiment [3], in [4], in experiment [5] and in experiment [6]. Also, the compound was classed as inactive (in experiment [7]; with BCL2L11 (gene 10018); in experiment [8]; in experiment [9]).

Turning to `CC(C)(C)c1cc(O)c(C(C)(C)C)cc1O`, the result (in experiment [1]; in [4]; in experiment [5]; with BCL2L11 (gene 10018); in experiment [8]; in [9]) was inactive. Besides, the AC50 was 77.3 µM (active) in experiment [2], 90.8 µM (active) in [3], 76.7 µM (active) in [6] and 77.7 µM (active) in [7].

Take `Oc1ccc2ccccc2c1N=Nc1ccccc1`: the result in experiment [1], in experiment [3], in experiment [4], in experiment [5], in experiment [6] and in experiment [8] was inactive. Moreover, the AC50 in experiment [2] was 11.1 µM (active); in [7], 27.9 µM (active); with BCL2L11 (gene 10018) it was 15.1 µM (active); in experiment [9] it was 31.5 µM (active).

Regarding `CCCCc1ccc2c(n1)[C@@H](c1ccc(OC)cc1C[C@H](C)C(=O)O)[C@H](C(=O)O)[C@H]2c1ccc2c(c1)OCO2`, the outcome in experiment [1], in experiment [2], in experiment [3], in experiment [4], in [5] and in experiment [6] was inactive. The outcome (in experiment [7]; with BCL2L11 (gene 10018); in [8]; in [9]) was inactive.

For `Nc1ccc2c(c1)C(=O)c1ccccc1C2=O`, the call (in experiment [1]; in [2]; in experiment [3]; in experiment [4]; in experiment [6]; in the experiment with BCL2L11 (gene 10018)) was inactive. Further, the compound was called inactive in experiment [9]. For the same compound, the AC50 in experiment [5] was 15 µM (active); in experiment [7], 22.8 µM (active); in [8], 5.42 µM (active).

For `CC(C)c1ccc(C(=O)N=C(N)N)cc1S(C)(=O)=O`, in experiment [1], the result was inactive. In addition, the AC50 in experiment [3] was 0.59 µM (active); in [4], 407 nM (active); in experiment [5], 7.39 µM (active); in experiment [6], 0.418 µM (active); in experiment [7] it was 0.35 µM (active); in the experiment with BCL2L11 (gene 10018), 0.397 µM (active). Besides, the AC50 in experiment [8] was 0.302 µM (active); in [9] it was 0.558 µM (active).

Take `Cc1cc(NC(=O)C(=O)O)cc(C)c1Oc1ccc(O)c2c1CCC2`: the compound was classed as inactive (in experiment [1]; in experiment [3]; in experiment [4]; in experiment [5]; in experiment [6]; with BCL2L11 (gene 10018)). The call in [8] and in experiment [9] was inactive. Besides, in experiment [7], the AC50 is 9.92 µM (active).

As to `O=c1[nH]cc(F)c(=O)[nH]1`, the compound was called inactive in experiment [1], in experiment [3], in experiment [4], in experiment [5], in experiment [6] and in experiment [7]. Moreover, the outcome (in the experiment with BCL2L11 (gene 10018); in experiment [9]) was inactive. The half-maximal activity concentration (AC50) in [8] was 70.9 µM (active).

For `C1CCC(SSC2CCCCC2)CC1`, the compound was classed as inactive in experiment [1], in experiment [2], in experiment [3], in experiment [4], in experiment [5] and in experiment [6]. In addition, the result (in experiment [7]; with BCL2L11 (gene 10018); in experiment [8]; in experiment [9]) was inactive.

As to `CCCCCCCCCCCCCCCCCC(=O)O`, the call in experiment [1], in experiment [2], in experiment [3], in experiment [4], in experiment [5] and in experiment [6] was inactive. The result (in [7]; in the experiment with BCL2L11 (gene 10018); in [8]; in [9]) was inactive.

For `OC[C@@H](O)[C@@H](O)[C@H](O)[C@H](O)CO`, the compound was called inactive in experiment [1], in experiment [2], in experiment [3], in [4], in experiment [5] and in experiment [6]. Also, the compound was called inactive (in [7]; with BCL2L11 (gene 10018); in experiment [8]; in experiment [9]).

Turning to `Cc1ccc(C)c(O)c1C`, the outcome in experiment [1], in experiment [2], in [3], in experiment [4], in experiment [5] and in experiment [6] was inactive. Moreover, the compound was called inactive (in experiment [7]; with BCL2L11 (gene 10018); in [8]; in experiment [9]).

As for `CCOC(=O)C(C)(C)Oc1ccc(Cl)cc1`, the compound was classed as inactive in experiment [1], in experiment [2], in experiment [3], in [4], in [5] and in experiment [6]. In addition, the result (in experiment [7]; with BCL2L11 (gene 10018); in experiment [8]; in [9]) was inactive.

For the compound `Cc1nc(C)nc(N2C[C@@H](C)N(c3ccnc([C@@H](C)O)n3)[C@@H](C)C2)n1`, the compound was called inactive in experiment [1], in [2], in [3], in [4], in experiment [5] and in [6]. The call (in experiment [7]; with BCL2L11 (gene 10018); in [8]; in experiment [9]) was inactive.

Regarding `COc1cc(-c2nc(NC(=O)c3cc4cc(C)cc(C)c4n3CC(=O)O)sc2CCC2CCCCC2)c(OC)cc1Cl`, the AC50 in experiment [1] is 12 µM (active); in experiment [2], 8.11 µM (active); in [6] it was 15.6 µM (active); in [7], 6.7 µM (active); with BCL2L11 (gene 10018), 60.6 µM (active); in experiment [9], 20.1 µM (active). Moreover, the result in experiment [3], in experiment [4], in [5] and in experiment [8] was inactive.

Take `CC1(C)NC(=O)NC1=O`: the outcome in [1], in experiment [3], in experiment [4], in experiment [5], in [6] and in experiment [7] was inactive. Further, the call (with BCL2L11 (gene 10018); in experiment [8]; in experiment [9]) was inactive.

As to `Cc1cccc([N+](=O)[O-])c1C`, the compound was classed as inactive in experiment [1], in experiment [3], in [4], in experiment [5], in experiment [6] and in experiment [7]. Also, the call (with BCL2L11 (gene 10018); in [8]; in experiment [9]) was inactive.

Take `COc1ccc(C)cc1N`: the compound was called inactive in [1], in [3], in experiment [4], in experiment [5], in experiment [6] and in experiment [7]. The compound was called inactive (in the experiment with BCL2L11 (gene 10018); in experiment [8]; in experiment [9]).

As usually defined, the AC50 is the concentration at which the activity in the assay is half-maximal.
